Screens (PubChem BioAssay)
MEX-5 binding: C. elegans MEX-5 TCR-2 RNA binding activity; Q9XUB2; MEX-5/FITC-TCR2 RNA binding, fluorescence polarization; stronger effect = lower value; activity score (negative = inhibition of binding), % at 10 µM; 0.38% of 300,000 active;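 active = inhibition past about -25% in most replicates, and total fluorescence under double the plate's negative control median, limit read from the data; inconclusive = replicates evenly split on the limit, or fluorescence at least double controls; inactive = too little inhibition in most replicates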;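 note: 0% = DMSO and -100% = 5 µM competing unlabeled TCR2 RNA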
EBV gp42 inh: EBV gp42 inhibition; Fluorescence polarization binding assay, mP read-out; AID 1085; inhibition, % (tested at 21.74 µM); 0.42% of 220,000 active; in the data active = inhibition above about 50%
Target sequence (Q1HVG2 whole entry, looked up): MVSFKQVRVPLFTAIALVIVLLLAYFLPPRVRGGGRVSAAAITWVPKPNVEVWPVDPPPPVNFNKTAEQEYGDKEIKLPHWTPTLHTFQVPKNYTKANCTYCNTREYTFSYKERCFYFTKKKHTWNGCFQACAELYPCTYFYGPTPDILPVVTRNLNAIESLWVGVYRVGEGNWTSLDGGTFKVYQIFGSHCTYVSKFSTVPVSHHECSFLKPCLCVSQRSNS
eIF4H FP inh: inhibitors of RNA binding by human eIF4H | 0.94% of 290,000 active | AID 2012 | inhibition, % at 35 µM | Q15056 | eIF4H fluorescence polarization binding assay;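 note: calls also rest on retests at 20 µM and on dose response follow-up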
PABP polyA inh: blocks human PABP binding to poly(A) RNA. P11940. fluorescence polarization. calls only at 35 µM. 1% of 290,000 active. AID 2014;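 note: calls also rest on retests at 20 µM and on dose response follow-up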
MLLE-PAM2 inh: blocks PAM2 peptide binding to the PABP1 MLLE domain. GST-MLLE / FITC-PAM2 fluorescence polarization. 0.36% of 360,000 active. inhibition, % at 20 µM; in the data active = inhibition above about 35%, passing the limit was not always enough;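 note: plate controls were DMSO wells with GST-MLLE for no effect and wells lacking GST-MLLE protein for full effect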
Starred values were filed as active, the others as inactive; i = inactive; u = inconclusive; x = not tested or not shown; + = active, no number. Most compounds without a hit are left out; they make up all but 1.8% or so of the library. Unless noted, the rule behind the calls is not given here.

SMILES	MEX-5 binding	EBV gp42 inh	eIF4H FP inh	PABP polyA inh	MLLE-PAM2 inh
O=C(CSc1nc2scc(-c3ccco3)c2c(=O)n1-c1ccccc1)N1CCOCC1	-3	-10	50	i	2
CC(=O)c1c(N2CCN(c3cccc(Cl)c3)CC2)nc(=S)n(-c2ccccc2)c1C	-2	-11	84*	+	7
Cn1nc(C(C)(C)C)cc1C(=O)N1CCCC(c2cc(C(=O)NCc3ccccc3)no2)C1 (stereo not drawn)	x	x	x	x	-3
CC(=O)N1CCc2c(sc(NC(=O)c3cccc(N4C(=O)CCC4=O)c3)c2C(N)=O)C1	2	x	57	+	-48
C[N+](C)(C)CCN(Cc1ccc(Cl)cc1)c1ccccn1	-2	-108	-2	+	-131
CCN(CC)C(=S)NC(=O)c1ccc(OC)c(Br)c1	0	-9	4	i	35
Cc1cccc(C)c1Nc1cn[nH]c1	x	x	x	x	4
N#CC1=C(N)C(C#N)(C#N)[C@H](c2cccnc2)[C@H]2CN(C(=O)OCc3ccccc3)CC=C12	-1	4	31	i	26
CCOc1ccc(N2C(=O)CC(Sc3ccccc3C(=O)O)C2=O)c([N+](=O)[O-])c1 (stereo not drawn)	-1	-7	-4	i	40*
Nc1nc(O)c(N=Nc2ccc(S(N)(=O)=O)cc2)c(=O)[nH]1	1	x	-4	i	x
CCCCc1c(C)nc2ccccc2c1SCCC(=O)O	-2	-6	9.8*	i	-2
CCCc1nc2ccc(Cl)cn2c1Cc1ccsc1	x	x	x	x	44*
CN(C)C(=O)c1cn(-c2ccc(Cl)cc2)c(=O)c2ccccc12	-4	1	2	i	-11
Cc1cc(/C=N/Nc2ccc([N+](=O)[O-])cn2)c(C)n1-c1ccc(C(=O)O)cc1	-2	61*	76	i	-104
Cc1ccc(C)c(NC(=O)CN(C)C(=O)CSC(C)C(=O)Nc2cc(C)on2)c1 (stereo not drawn)	3	x	5	i	-1
CC1=NN(c2ccccc2)C(=O)C1CCC#N (stereo not drawn)	x	x	x	x	1
NC(=O)c1cc2c3ccccc3ccn2c1-c1ccccc1	-9	5	u	u	46*
COCCNC(=S)N/N=C(\C)c1ccccc1OC	-3	-13	4	i	18
O=C(NNC(=O)C1CCC1)c1ccc(Br)cc1	0	x	x	x	4
O=C(N/N=C/c1ccc(-c2cccc([N+](=O)[O-])c2)o1)c1ccccc1O	3	5	32	i	-19
c1cncc(-c2nc3ccccc3o2)c1	2	x	52	+	6
CCOc1cc(C=NNC(=O)N(c2ccccc2)c2ccccc2)ccc1O	x	x	x	x	-9
CCc1ccccc1N1CSC2=C(C#N)C(c3ccccc3F)CC(=O)N2C1 (stereo not drawn)	0	-30	78*	+	-29
O=C(/C=C/c1ccc(O)c(O)c1)c1ccc(S(=O)(=O)N2CCCCCC2)cc1	0	-12	90*	i	-7
O=C1CSC(=S)N1/N=C/c1ccc(O)c(O)c1O	-88*	70*	80*	+	3
SMILES	MEX-5 binding	EBV gp42 inh	eIF4H FP inh	PABP polyA inh	MLLE-PAM2 inh
Fc1cccc(-c2csc(-c3ccno3)n2)c1	1	-4	-3	i	31
NC(N)=NS(=O)(=O)c1ccc(NC(=S)NC(=O)/C=C/c2ccccc2)cc1	-2	x	-3	i	30
O=S(=O)([N-]c1nc2ccccc2nc1-[n+]1ccc(CCCc2ccccc2)cc1)c1cccs1	-29*	36	116*	+	29
CCCN1CCC(C(=O)NC(c2ccc(Cl)cc2)c2ccsc2)CC1 (stereo not drawn)	x	x	x	x	6
O=C(C=Cc1ccco1)c1ccc([N+](=O)[O-])cc1	x	x	x	x	-2
O=C(CCN1C(=O)/C(=C/c2ccccc2Cl)SC1=S)NN1CCOCC1	-4	x	-13	i	25
COc1cc(C=C2C(=O)c3ccccc3C2=O)ccc1O	-2	-17	-14	i	-3
Cc1cc(=O)[nH]c(SCC(=O)Nc2ccc(C(=O)O)cc2)n1	1	-22	0	i	47*
Fc1ccc(N=c2ssnc2Cl)c(F)c1	-30*	-21	-6	i	15
Cc1ccc(S(=O)(=O)C(C#N)c2nc3ccccc3nc2N2CCN(C)CC2)cc1 (stereo not drawn)	0	-1	u	i	12
Cc1cc(C)c(-c2csc(NC(=O)C3=NN(c4ccccc4)C(=O)CC3)n2)c(C)c1	1	-11	-6	i	-17
Oc1ccc(/C=N/NC(=S)Nc2cccnc2)cc1O	-45*	4	68	+	40*
N#Cc1c(-c2ccco2)cc(C2CC2)nc1N	3	-13	12	i	-26
CC(N=Cc1cccc(O)c1O)c1ccccc1 (stereo not drawn)	-3	-16	72	i	8
CCOC(=O)c1cnc2ccc(Cl)cc2c1NCCN(C)C	-7	-13	u	i	42*
COc1ccc(N2C(=O)[C@@H]3[C@H](C2=O)[C@H]2c4ccccc4C=CN2[C@@H]3C(C)=O)cc1	x	54*	23	i	20
CC1C(=O)OC2C1CCC1(C)C3(C)C(=O)C=CC213 (stereo not drawn)	x	x	x	x	7
Cc1ccc(C(=O)NCCn2c(N)c(C#N)c3nc4ccccc4nc32)cc1	-5	-28	56*	+	-12
C[C@H]1CN([C@@H](C)CO)C(=O)CCCn2nncc2CO[C@H]1CN(C)C(=O)C1CCCCC1	x	x	x	x	-2
CCOCc1nc2nc(Cl)c(Cl)nc2[nH]1	x	x	x	x	-7
COc1ccc(Cc2nnc(NC(=O)C3CCCO3)s2)cc1OC (stereo not drawn)	3	4	-7	i	45*
O=C(Nc1cccc(C(F)(F)F)c1)c1cc2ncc(Br)cn2n1	0	18	2	i	-1
CSc1ccccc1NC(=O)c1noc2c1CCC2	0	14	90*	+	29
COc1cccc(CN(C)C(=O)c2ccc3nccnc3c2)c1	1	29	88*	+	-5
Cc1cc(=O)[nH]c(SCC(=O)Nc2ccc(S(N)(=O)=O)cc2)n1	0	-8	63*	+	21
O=C(CCN1CCCCC1)c1cccc(Cl)c1	x	x	x	x	14
Cc1c(C(=O)NCc2ccc(C(C)C)cc2)sc(=O)n1Cc1ccc(S(=O)(=O)N(C)C)cc1	x	x	x	x	-3
O=C(O)c1ccc(-c2ccc(/C=c3/sc4nc5ccccc5n4c3=O)o2)cc1Cl	-19	x	78	+	-70
